Tests used:
[1] = molecular target: T1, Serine/threonine-protein kinase TBK1 (Homo sapiens) (UniProt Q9UHD2); details: at 10 µM
T1 sequence (whole entry): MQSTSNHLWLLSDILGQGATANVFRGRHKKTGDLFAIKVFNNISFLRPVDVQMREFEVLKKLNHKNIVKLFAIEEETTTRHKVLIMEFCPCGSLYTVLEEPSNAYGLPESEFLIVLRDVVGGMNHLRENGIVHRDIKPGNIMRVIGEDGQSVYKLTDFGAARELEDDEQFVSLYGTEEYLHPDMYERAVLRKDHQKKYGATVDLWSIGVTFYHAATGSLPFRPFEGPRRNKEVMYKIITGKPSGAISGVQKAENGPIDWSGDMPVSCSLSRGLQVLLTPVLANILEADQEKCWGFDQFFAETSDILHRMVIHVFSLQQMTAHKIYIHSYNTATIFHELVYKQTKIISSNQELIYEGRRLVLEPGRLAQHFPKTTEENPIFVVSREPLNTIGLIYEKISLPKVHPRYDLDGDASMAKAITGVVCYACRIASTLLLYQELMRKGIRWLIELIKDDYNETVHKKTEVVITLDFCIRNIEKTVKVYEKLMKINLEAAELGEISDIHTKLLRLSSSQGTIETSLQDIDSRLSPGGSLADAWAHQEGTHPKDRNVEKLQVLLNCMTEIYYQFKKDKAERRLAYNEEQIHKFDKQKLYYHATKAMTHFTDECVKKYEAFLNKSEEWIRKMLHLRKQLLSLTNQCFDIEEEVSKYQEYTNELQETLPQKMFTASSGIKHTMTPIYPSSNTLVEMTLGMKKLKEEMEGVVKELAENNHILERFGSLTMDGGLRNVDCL

[2] = molecular target: T2, TGF-beta receptor type-1 (Homo sapiens) (UniProt P36897); details: at 1 µM
T2 sequence (whole entry): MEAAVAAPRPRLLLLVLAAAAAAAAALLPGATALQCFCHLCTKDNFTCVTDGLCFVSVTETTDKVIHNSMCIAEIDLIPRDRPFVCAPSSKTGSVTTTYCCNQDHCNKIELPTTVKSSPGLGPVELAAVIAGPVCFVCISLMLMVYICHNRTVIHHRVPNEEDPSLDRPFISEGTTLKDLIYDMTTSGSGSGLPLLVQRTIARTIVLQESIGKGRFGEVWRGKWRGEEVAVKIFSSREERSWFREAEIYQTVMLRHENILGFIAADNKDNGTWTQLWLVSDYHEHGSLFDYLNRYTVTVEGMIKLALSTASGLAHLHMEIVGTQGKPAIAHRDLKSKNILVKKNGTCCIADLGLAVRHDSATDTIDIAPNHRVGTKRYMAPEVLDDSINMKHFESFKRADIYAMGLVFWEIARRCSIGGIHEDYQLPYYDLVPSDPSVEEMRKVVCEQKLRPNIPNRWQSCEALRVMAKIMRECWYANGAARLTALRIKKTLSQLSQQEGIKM

[3] = molecular target: T2, TGF-beta receptor type-1 (Homo sapiens); details: at 10 µM
[4] = molecular target: Insulin-like growth factor 1 receptor (Homo sapiens) (UniProt P08069); details: at 1 µM
[5] = molecular target: Insulin-like growth factor 1 receptor (Homo sapiens) (UniProt P08069); details: at 10 µM
[6] = molecular target: T3, Inhibitor of nuclear factor kappa-B kinase subunit alpha (Homo sapiens) (UniProt O15111); details: at 1 µM
T3 sequence (whole entry): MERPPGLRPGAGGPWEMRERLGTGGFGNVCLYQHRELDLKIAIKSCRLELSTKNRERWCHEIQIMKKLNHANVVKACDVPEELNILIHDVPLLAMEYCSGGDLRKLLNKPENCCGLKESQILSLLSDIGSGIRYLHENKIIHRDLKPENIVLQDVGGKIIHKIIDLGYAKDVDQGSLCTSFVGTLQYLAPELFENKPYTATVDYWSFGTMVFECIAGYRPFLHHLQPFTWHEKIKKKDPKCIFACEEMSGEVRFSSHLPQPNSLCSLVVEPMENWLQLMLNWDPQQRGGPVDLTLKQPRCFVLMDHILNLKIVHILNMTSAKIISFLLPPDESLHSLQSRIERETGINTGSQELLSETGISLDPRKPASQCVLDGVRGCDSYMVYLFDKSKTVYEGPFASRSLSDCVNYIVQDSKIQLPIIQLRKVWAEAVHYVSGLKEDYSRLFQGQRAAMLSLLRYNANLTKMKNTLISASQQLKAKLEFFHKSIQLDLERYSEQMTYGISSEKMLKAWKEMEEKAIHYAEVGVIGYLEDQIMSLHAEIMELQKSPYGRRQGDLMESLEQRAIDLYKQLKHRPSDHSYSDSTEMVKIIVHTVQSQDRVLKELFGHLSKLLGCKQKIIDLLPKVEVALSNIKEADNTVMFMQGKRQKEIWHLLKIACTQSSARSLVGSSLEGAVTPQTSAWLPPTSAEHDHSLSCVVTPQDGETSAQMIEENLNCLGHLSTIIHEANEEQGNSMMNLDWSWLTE

[7] = molecular target: T3, Inhibitor of nuclear factor kappa-B kinase subunit alpha (Homo sapiens); details: at 10 µM
[8] = molecular target: T4, Inhibitor of nuclear factor kappa-B kinase subunit beta (Homo sapiens) (UniProt O14920); details: at 1 µM
T4 sequence (whole entry): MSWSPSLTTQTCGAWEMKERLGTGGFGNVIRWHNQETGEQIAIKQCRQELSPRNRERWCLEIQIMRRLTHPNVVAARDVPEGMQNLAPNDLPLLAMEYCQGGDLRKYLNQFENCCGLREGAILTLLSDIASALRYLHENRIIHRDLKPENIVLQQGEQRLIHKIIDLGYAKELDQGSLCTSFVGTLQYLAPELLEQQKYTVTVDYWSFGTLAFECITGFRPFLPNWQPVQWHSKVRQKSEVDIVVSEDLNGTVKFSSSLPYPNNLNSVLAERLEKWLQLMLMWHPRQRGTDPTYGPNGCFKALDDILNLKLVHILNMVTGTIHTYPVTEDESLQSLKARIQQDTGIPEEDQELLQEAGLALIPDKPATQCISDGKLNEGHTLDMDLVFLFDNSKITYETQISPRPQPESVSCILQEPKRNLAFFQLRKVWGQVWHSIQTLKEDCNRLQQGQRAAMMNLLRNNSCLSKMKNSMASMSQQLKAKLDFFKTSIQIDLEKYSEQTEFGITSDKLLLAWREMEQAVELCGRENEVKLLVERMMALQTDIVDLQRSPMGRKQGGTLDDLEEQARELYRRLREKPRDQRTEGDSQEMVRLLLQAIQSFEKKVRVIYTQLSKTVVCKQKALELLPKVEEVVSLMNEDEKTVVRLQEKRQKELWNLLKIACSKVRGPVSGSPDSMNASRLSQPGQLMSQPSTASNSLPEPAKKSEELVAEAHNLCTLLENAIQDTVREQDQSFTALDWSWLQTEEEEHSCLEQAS

[9] = molecular target: T4, Inhibitor of nuclear factor kappa-B kinase subunit beta (Homo sapiens); details: at 10 µM
[10] = molecular target: Insulin receptor (Homo sapiens) (UniProt P06213); details: at 1 µM
Sequence of Insulin receptor (Homo sapiens) (P06213 28-758 limits assumed): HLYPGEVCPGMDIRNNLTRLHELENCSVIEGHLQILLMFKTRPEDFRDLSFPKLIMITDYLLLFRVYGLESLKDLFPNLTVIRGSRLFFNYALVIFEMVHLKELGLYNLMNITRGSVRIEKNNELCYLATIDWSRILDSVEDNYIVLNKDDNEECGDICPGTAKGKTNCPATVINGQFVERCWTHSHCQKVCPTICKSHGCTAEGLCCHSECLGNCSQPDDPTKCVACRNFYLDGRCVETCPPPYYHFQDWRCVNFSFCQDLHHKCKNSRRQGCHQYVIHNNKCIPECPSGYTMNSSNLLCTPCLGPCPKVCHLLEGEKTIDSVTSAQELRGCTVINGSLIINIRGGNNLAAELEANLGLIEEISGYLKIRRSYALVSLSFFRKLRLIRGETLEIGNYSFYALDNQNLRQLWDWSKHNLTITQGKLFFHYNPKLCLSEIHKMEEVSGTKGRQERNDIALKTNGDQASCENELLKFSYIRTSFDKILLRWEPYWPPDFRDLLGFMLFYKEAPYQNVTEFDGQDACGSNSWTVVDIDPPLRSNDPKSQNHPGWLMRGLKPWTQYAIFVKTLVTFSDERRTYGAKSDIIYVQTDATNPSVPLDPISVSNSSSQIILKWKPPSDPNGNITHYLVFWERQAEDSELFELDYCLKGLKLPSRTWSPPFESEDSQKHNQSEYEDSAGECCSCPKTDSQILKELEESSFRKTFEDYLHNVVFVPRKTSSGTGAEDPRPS
Sequence of Insulin receptor (Homo sapiens) (P06213 763-1382 limits assumed): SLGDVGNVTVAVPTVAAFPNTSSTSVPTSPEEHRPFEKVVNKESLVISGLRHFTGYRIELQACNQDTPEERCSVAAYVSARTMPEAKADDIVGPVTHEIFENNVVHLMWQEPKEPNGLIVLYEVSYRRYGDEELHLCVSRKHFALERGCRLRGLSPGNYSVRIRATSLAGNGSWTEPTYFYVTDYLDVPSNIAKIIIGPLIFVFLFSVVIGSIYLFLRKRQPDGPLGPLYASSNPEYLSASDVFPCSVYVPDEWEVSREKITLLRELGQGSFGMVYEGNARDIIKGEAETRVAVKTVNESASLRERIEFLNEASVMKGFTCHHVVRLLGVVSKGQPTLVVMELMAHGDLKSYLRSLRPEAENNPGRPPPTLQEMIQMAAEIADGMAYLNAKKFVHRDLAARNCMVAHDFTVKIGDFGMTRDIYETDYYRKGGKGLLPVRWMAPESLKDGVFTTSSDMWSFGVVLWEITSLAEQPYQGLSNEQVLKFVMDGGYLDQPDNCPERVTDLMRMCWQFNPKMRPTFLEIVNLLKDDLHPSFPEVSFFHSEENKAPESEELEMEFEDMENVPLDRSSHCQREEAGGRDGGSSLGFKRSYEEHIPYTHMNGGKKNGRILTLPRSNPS

Sequence of Insulin-like growth factor 1 receptor (Homo sapiens) (P08069 31-736 limits assumed): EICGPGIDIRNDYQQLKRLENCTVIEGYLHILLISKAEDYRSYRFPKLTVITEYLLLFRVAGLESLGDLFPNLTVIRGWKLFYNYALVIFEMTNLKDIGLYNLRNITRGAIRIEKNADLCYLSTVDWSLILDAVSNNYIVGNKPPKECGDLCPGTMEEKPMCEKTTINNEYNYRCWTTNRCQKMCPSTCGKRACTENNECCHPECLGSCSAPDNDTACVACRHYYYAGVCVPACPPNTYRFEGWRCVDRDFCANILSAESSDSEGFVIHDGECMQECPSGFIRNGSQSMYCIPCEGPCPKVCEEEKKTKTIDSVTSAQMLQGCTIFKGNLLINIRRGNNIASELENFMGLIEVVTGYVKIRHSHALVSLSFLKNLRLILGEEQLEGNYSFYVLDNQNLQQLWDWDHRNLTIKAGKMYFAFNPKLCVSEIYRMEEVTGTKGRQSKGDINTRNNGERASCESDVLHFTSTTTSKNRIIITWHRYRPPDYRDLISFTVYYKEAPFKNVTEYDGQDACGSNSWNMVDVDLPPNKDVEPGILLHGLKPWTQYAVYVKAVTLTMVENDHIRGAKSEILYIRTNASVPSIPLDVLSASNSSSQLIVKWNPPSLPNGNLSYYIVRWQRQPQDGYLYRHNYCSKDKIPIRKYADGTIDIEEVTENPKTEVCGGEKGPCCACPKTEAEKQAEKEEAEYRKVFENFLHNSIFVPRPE
Sequence of Insulin-like growth factor 1 receptor (Homo sapiens) (P08069 741-1367 limits assumed): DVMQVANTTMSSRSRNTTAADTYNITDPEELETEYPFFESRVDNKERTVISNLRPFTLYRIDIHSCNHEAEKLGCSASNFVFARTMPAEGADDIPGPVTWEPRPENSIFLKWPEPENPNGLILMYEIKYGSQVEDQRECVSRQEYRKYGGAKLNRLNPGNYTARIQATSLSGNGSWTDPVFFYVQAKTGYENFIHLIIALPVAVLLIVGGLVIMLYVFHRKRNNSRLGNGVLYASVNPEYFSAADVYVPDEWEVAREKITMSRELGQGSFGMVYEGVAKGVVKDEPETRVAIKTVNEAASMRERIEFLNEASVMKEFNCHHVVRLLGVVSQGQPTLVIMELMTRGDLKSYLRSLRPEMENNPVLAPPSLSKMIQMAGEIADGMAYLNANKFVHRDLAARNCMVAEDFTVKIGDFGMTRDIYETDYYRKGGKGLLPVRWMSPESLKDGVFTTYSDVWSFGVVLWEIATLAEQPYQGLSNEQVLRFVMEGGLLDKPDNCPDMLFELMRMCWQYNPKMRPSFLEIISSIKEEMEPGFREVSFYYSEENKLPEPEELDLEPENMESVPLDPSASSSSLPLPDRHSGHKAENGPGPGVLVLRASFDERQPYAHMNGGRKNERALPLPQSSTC

Compound: Cc1nc2cc3nc(-c4cccs4)cnc3cc2n1C
- residual activity [1]: 87%
- residual activity [2]: 98%
- residual activity [3]: 118%
- residual activity [4]: 115%
- residual activity [5]: 106%
- residual activity [6]: 125%
- residual activity [7]: 106%
- residual activity [8]: 106%
- residual activity [9]: 106%
- residual activity [10]: 117%

Reference: ChEMBL document CHEMBL2218924, “A broad activity screen in support of a chemogenomic map for kinase signalling research and drug discovery” (Biochem J, 2013)
